From PubChem BioAssay (Tox21)
Records with an inconclusive call do not appear. Calls of active or inactive are those of the source. Unless noted, calls come from the whole dose curve; as a rule, active = well fitted curve in the direction sought with a large enough effect in the repeat runs; inconclusive = weak or mixed curves; inactive = no such curve, though single readings can be large; an effect the other way counts as inactive or inconclusive.

Experiments:
[1] = qHTS assay to identify aromatase inhibitors - cell viability counter screen (AID 743084);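 note: cells stimulated with testosterone during compound exposure; nearly all actives have a fitted effect of over 55% in size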
[2] = target: Aryl hydrocarbon receptor (Homo sapiens) (UniProt P35869); assay: qHTS assay to identify small molecule that activate the aryl hydrocarbon receptor (AhR) signaling pathway (AID 743085); note: nearly all actives have a fitted effect of over 15% in size; note: potency is the fitted concentration of half-maximal effect;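 for activation: HG2L7.5c1 human HepG2 liver cells with stably integrated DRE-driven firefly reporter; series mostly up to about 70 µM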
How it was run: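 HepG2 cells (HG2L7.5c1) stably carrying a firefly luciferase reporter driven by 20 dioxin responsive elements were exposed to compound for 24 h at 37C after a 5 h settling period; luminescence rise (ONE-Glo) indicated activation.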

[3] = qHTS assay to identify small molecule that activate the aryl hydrocarbon receptor (AhR) signaling pathway - cell viability counter screen (AID 743086);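 note: HepG2 liver cells carrying the AhR DRE luciferase reporter; series mostly up to about 70 µM; nearly all actives have a fitted effect of over 45% in size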
How it was run: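 Cytotoxicity counter screen: CellTiter-Fluor signal (30 min, 37 C) in 4000 HepG2 cells/well carrying the DRE-luciferase reporter, following 24 h compound exposure at 37 C.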

[4] = target: Peroxisome proliferator-activated receptor gamma (Homo sapiens) (UniProt P37231); assay: qHTS assay to identify small molecule agonists of the peroxisome proliferator-activated receptor gamma (PPARg) signaling pathway (AID 743094; active = well fitted activation curve with a large enough effect in the signal ratio in the repeat runs, not every such curve was filed as active; the % refers to the signal ratio)
How it was run: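 Stably transfected HEK293H cells (GeneBLAzer PPARg UAS-bla) were incubated with test substances for 17 h at 37C after a 5 h pre-incubation; beta-lactamase activity was then detected by FRET substrate fluorescence.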

[5] = target: Peroxisome proliferator-activated receptor gamma (Homo sapiens) (UniProt P37231); assay: qHTS assay to identify small molecule antagonists of the peroxisome proliferator-activated receptor gamma (PPARg) signaling pathway (AID 743191; calls by dose curve; note: series mostly up to about 63 µM; nearly all actives have a fitted effect of over 30% in size)
How it was run: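 Beta-lactamase reporter under UAS control in HEK293H PPARg-bla cells; compound treatment 17 h at 37C. Read-out: fluorescence intensity after 1 h room-temperature incubation with LiveBLAzer B/G FRET substrate.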

[6] = qHTS assay to identify small molecule antagonists of the peroxisome proliferator-activated receptor gamma (PPARg) signaling pathway - cell viability counter screen (AID 743194); settings: Potency: co-treated with 50 nM rosiglitazone; note: nearly all actives have a fitted effect of over 55% in size
How it was run: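 Viability was measured as CellTiter-Glo luminescence in GeneBLAzer PPARg UAS-bla HEK293H cells. These cells had been exposed 17 h at 37 C to compounds together with rosiglitazone at 50 nM final, with the beta-lactamase readout taken in the same wells.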

[7] = qHTS assay for small molecule agonists of the antioxidant response element (ARE) signaling pathway (AID 743202; active = well fitted activation curve with a large enough effect in the signal ratio in the repeat runs, not every such curve was filed as active; the % refers to the signal ratio; note: potency is the fitted concentration of half-maximal effect)
How it was run: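 Quantitative high-throughput format in HepG2 cells bearing an integrated ARE-beta-lactamase reporter. Compound exposure lasted 16 h at 37 C, and fluorescence was read 2 h after adding LiveBLAzer B/G substrate at room temperature.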

[8] = qHTS assay for small molecule agonists of the antioxidant response element (ARE) signaling pathway - cell viability counter screen (AID 743203; calls by dose curve; note: nearly all actives have a fitted effect of over 55% in size)
How it was run: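 Cells (ARE-bla HepG2, 2,000/well) receive DMSO-dissolved compounds after a 5 hrs rest. Plates incubate 16 hrs at 37C/5% CO2. CellTiter-Glo luminescence is then recorded after 30 min at room temperature.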

[9] = qHTS assay for small molecule activators of the heat shock response signaling pathway - cell viability counter screen (AID 743209); note: nearly all actives have a fitted effect of over 50% in size
How it was run: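 Quantitative HTS format, Tox21 10K library. HeLa cells carrying an HSE-driven beta-lactamase reporter were treated 5 h at 37 C, then assessed for viability by CellTiter-Glo luminescence.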

[10] = qHTS assay for small molecule activators of the heat shock response signaling pathway (AID 743210; active = well fitted activation curve with a large enough effect in the signal ratio in the repeat runs, with a control signal flat, not every such curve was filed as active; the % refers to the signal ratio;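 note: HeLa cells with beta-lactamase reporter driven by heat shock elements; series mostly up to about 63 µM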)
How it was run: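 HeLa HSE-bla cells, overnight plating; cpd in DMSO 5 h, 37 C; LiveBLAzer B/G FRET substrate 2.5 h RT; fluorescence intensity read.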

Measured: Potency

Chain of Aryl hydrocarbon receptor (Homo sapiens) (P35869 whole entry, looked up): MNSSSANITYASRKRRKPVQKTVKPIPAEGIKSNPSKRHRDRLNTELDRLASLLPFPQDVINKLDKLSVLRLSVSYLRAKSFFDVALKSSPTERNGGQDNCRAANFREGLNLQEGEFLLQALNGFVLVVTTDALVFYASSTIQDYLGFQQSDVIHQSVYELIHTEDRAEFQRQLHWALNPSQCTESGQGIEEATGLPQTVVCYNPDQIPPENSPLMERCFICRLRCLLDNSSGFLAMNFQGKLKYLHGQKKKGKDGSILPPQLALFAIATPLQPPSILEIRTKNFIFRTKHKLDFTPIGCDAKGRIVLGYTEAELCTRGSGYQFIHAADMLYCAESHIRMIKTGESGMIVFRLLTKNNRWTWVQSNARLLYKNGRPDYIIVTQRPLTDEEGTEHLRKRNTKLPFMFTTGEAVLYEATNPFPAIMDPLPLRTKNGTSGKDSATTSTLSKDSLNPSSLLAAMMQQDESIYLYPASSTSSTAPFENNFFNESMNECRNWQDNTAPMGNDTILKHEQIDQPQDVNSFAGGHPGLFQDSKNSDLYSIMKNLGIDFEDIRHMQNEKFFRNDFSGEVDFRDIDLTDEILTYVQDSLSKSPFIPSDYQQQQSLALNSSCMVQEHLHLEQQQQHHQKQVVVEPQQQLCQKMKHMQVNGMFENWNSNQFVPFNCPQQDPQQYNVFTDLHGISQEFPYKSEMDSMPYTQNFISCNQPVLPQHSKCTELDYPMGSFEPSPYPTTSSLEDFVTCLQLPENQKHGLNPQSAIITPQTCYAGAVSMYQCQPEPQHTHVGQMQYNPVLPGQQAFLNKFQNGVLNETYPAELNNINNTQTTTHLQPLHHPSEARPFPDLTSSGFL
Chain of Peroxisome proliferator-activated receptor gamma (Homo sapiens) (P37231 whole entry, looked up): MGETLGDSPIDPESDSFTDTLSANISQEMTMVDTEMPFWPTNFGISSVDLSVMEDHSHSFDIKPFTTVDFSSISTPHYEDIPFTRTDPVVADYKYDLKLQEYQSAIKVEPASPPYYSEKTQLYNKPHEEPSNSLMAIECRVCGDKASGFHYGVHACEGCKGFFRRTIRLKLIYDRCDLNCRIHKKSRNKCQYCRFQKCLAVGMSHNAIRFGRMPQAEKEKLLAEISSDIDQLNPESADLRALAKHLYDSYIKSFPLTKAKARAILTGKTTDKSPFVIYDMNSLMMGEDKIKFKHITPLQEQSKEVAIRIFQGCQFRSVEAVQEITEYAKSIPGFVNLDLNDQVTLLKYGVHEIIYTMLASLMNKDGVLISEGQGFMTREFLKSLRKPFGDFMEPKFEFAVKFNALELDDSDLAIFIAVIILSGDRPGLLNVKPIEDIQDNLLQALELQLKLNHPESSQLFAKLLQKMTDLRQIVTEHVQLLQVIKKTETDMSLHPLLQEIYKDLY

CC(C)COP(=O)(OCC(C)C)OCC(C)C
not listed: [10]
inactive: all other assays above

Nc1n[nH]c(N)n1
inactive: all assays above

CN(N=O)C(N)=O
not listed: [10]
inactive: all other assays above

CC(C)CC#N
inactive: all assays above

C=CC1CC=CCC1 (configuration not stated)
inactive: all assays above

ClCC(Cl)(Cl)Cl
inactive: all assays above

N#CCNCC#N
not listed: [10]
inactive: all other assays above

OCCBr
active: [7] 27.4 µM
inactive: all other assays above

O=P(O)(Oc1ccccc1)Oc1ccccc1
inactive: all assays above

Nc1ccccc1Cl
inactive: all assays above

CC(C)NCC(O)c1ccc(N)c(C#N)c1 (configuration not stated)
inactive: all assays above

CNC(=O)O/N=C(\C)SC
inactive: all assays above

C[C@@H]1CN(C2CCC(C#N)(c3ccc(F)cc3)CC2)CC[C@]1(C(=O)O)c1ccccc1 (some centres not stated)
not listed: [10]
inactive: all other assays above

Clc1cccc(N2CCNCC2)c1
not listed: [10]
inactive: all other assays above

O=NN1CCCCC1
inactive: all assays above

CC(N)=S
not listed: [10]
inactive: all other assays above

N#Cc1c(Cl)cccc1Cl
inactive: all assays above

COP(=S)(OC)Oc1c(Cl)cc(C)cc1Cl
active: [2] 48.6 µM
inactive: all other assays above

Cc1cc(C)nc(Nc2ccccc2)n1
active: [2] 48.6 µM
not listed: [10]
inactive: all other assays above

N#CC(Cl)(Cl)Cl
not listed: [9] | [10]
inactive: all other assays above

Cc1ncc(CNC(=O)N(CCCl)N=O)c(N)n1
inactive: all assays above

CC(=O)Nc1cc([As](=O)(O)O)ccc1O
not listed: [10]
inactive: all other assays above

O=CNC(N1CCN(C(NC=O)C(Cl)(Cl)Cl)CC1)C(Cl)(Cl)Cl (configuration not stated)
not listed: [10]
inactive: all other assays above

OC(Cn1cncn1)(c1ccc(F)cc1)c1ccccc1F (configuration not stated)
inactive: all assays above

N#CCCC#N
inactive: all assays above

O=C1CN=C(c2ccccc2)c2cc([N+](=O)[O-])ccc2N1
inactive: all assays above

[O]=[Cd]
inactive: all assays above

CCOP(=O)(N=C1SCCS1)OCC
not listed: [10]
inactive: all other assays above

OCCSCSCCO
not listed: [10]
inactive: all other assays above

CC(C)(C)C(=O)C(Oc1ccc(Cl)cc1)n1cncn1 (configuration not stated)
active: [2] 48.5 µM
inactive: all other assays above

CCN(CC)C(C)C(=O)c1ccccc1 (configuration not stated)
inactive: all assays above

CN(C)CCc1ccc(O)cc1
inactive: all assays above

CCCCCCI
inactive: all assays above

N#CC(O)c1ccccc1 (configuration not stated)
inactive: all assays above

c1coc(-c2nc3ccccc3[nH]2)c1
active: [2] 30.6 µM
inactive: all other assays above

ClC(Cl)(Cl)C(Cl)(Cl)Cl
inactive: all assays above

CSc1ccc(C(=O)C(C)(C)N2CCOCC2)cc1
not listed: [10]
inactive: all other assays above

OC(c1ccccc1)(c1ccccc1)C1CCNCC1
not listed: [7]
inactive: all other assays above

CCCCc1ccc(O)cc1
not listed: [7] | [10]
inactive: all other assays above

CCOC(=O)N(C)C(=O)CSP(=S)(OCC)OCC
active: [2] 15.4 µM
not listed: [7]
inactive: all other assays above

Cc1cc(C)c(C(=O)P(=O)(C(=O)c2c(C)cc(C)cc2C)c2ccccc2)c(C)c1
not listed: [7] | [10]
inactive: all other assays above

ClCC(Cl)Cl
not listed: [7]
inactive: all other assays above

NC(=S)C(N)=S
not listed: [6] | [7]
inactive: all other assays above

O=[N+]([O-])c1cccc2c([N+](=O)[O-])cccc12
active: [7] 3.88 µM
not listed: [9]
inactive: all other assays above

CCSC(=O)N(CC)C1CCCCC1
not listed: [5] | [10]
inactive: all other assays above

CNCC(=O)c1ccc(O)c(O)c1
not listed: [7] | [10]
inactive: all other assays above

CCC1(c2ccccc2)C(=O)N=C(O)NC1=O (configuration not stated)
inactive: all assays above

COC(=O)C(c1ccccc1)C1CCCCN1 (configuration not stated)
not listed: [7]
inactive: all other assays above

CC(=O)[C@H]1CC[C@H]2[C@@H]3CC[C@H]4C[C@H](O)CC[C@]4(C)[C@H]3C(=O)C[C@]12C
not listed: [7]
inactive: all other assays above

CC(=O)C(Cl)Cl
not listed: [6]
inactive: all other assays above

CC(=O)CCc1ccc2c(c1)OCO2
not listed: [5]
inactive: all other assays above

O=C(N[C@H]1CN2CCC1CC2)c1cc2ccoc2cn1
not listed: [7]
inactive: all other assays above
